Some test systems named below: SR leukemia; RPMI-8226 leukemia; OVCAR-8 ovarian; OVCAR-5 ovarian; OVCAR-4 ovarian; SK-OV-3 ovarian; IGROV1 ovarian; OVCAR-3 ovarian; NCI/ADR-RES ovarian; T-47D breast; BT-549 breast; MDA-MB-435 melanoma; SW-620 colon; MCF7 breast; HCT-116 colon; HCC-2998 colon; KM12 colon; MDA-MB-468 breast.
Common to all, as to test: NCI-60 one-dose screen, 48 h (100 = growth as untreated, 0 = no growth, -100 = all killed)
Common to all, as to conditions: 10 µM unless noted

Molecules are shown by their SMILES. About 83,000 compounds went through this panel and 20% of them were active in at least one assay; those are over-represented in the sample as a whole.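 Single-concentration screen, 48 h exposure, 96-well plates. Endpoint: percent growth. Below 10 = active.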 Unmarked numbers belong to inactive results. The source made the active and inactive calls.

Turning to `COc1ccc(N2N=C(c3ccc4c(c3)OCO4)CC2c2cccc(NC(=O)CCCNS(=O)(=O)c3ccc(F)cc3)c2)cc1` (stereo unspecified), the growth in the test with SR leukemia was 18.3%; in the test on RPMI-8226 leukemia it was 39.4%; in the test with OVCAR-8 ovarian it was 78.8%; in the test on OVCAR-5 ovarian it was 99.2%; with OVCAR-4 ovarian, 57.5%; in the test on SK-OV-3 ovarian it was 83.5%. Also, the growth with IGROV1 ovarian is 90.7%; in the test with OVCAR-3 ovarian it was 81.3%; with NCI/ADR-RES ovarian it was 84.5%; with T-47D breast it was 53%; in the test with BT-549 breast it was 97.3%; in the test with MDA-MB-435 melanoma it was 63.2%. Moreover, the growth in the test on SW-620 colon was 86.2%; with MCF7 breast, 42.2%; with HCT-116 colon, 49.9%; with HCC-2998 colon, 60.1%; with KM12 colon, 41.3%; with MDA-MB-468 breast it was 35.5%.
Turning to `NS(=O)(=O)c1ccc(CCNC(=O)CSc2ccc(-c3ccc(Br)cc3)nn2)cc1`, the growth in the test with SR leukemia is 55.9%; in the test on RPMI-8226 leukemia it was 40.1%; in the test on OVCAR-8 ovarian it was 64.6%; in the test with OVCAR-5 ovarian, 94.9%; in the test with OVCAR-4 ovarian, 49.3%; in the test on SK-OV-3 ovarian, 73%. Further, the growth was 72.1% in the test on IGROV1 ovarian; 91% in the test on OVCAR-3 ovarian; 102% in the test with NCI/ADR-RES ovarian; 41.2% in the test on T-47D breast; 39.5% in the test on BT-549 breast; 59.1% with MDA-MB-435 melanoma. The growth in the test with SW-620 colon is 72.2%; with HCT-116 colon it was 21.3%; in the test on HCC-2998 colon it was 92.5%; in the test on KM12 colon, 66.4%; in the test on MDA-MB-468 breast it was 20.8%.
As for `CC(=O)Nc1cccc(Nc2nc(NCc3ccccc3)c3ccccc3n2)c1`, the growth in the test with SR leukemia was -45.3% (active); in the test with RPMI-8226 leukemia, -38.3% (active); in the test on OVCAR-8 ovarian it was -73.6% (active); in the test with OVCAR-5 ovarian it was -98.4% (active); in the test on OVCAR-4 ovarian, -73.2% (active); in the test with SK-OV-3 ovarian, -96.2% (active). Moreover, the growth is -94.1% (active) in the test with IGROV1 ovarian; -79.3% (active) in the test with OVCAR-3 ovarian; -65% (active) in the test on NCI/ADR-RES ovarian; -60.1% (active) in the test on T-47D breast; -86.8% (active) with BT-549 breast; -92.8% (active) with MDA-MB-435 melanoma. Further, the growth is -77.2% (active) in the test on MCF7 breast; -74.7% (active) in the test with HCT-116 colon; -98.8% (active) with HCC-2998 colon; -66% (active) in the test on KM12 colon; -93.7% (active) in the test on MDA-MB-468 breast.
In the case of `C=C1CC[C@@H]2[C@]3(C)COC(c4cn[nH]c4-c4ccc(C)cc4)O[C@@H]3CC[C@@]2(C)[C@@H]1C/C=C1/C(=O)OCC1O` (stereo partly specified), the growth with SR leukemia is -25% (active); in the test with RPMI-8226 leukemia, -25.2% (active); in the test on OVCAR-8 ovarian it was -21.7% (active); in the test on OVCAR-5 ovarian, 20.4%; in the test on OVCAR-4 ovarian it was 31.9%; with SK-OV-3 ovarian, 79.9%. For the same molecule, the growth with IGROV1 ovarian is 24%; with OVCAR-3 ovarian, -23.1% (active); with NCI/ADR-RES ovarian, -41.8% (active); in the test with T-47D breast, 39.4%; with BT-549 breast, -30.5% (active); in the test on MDA-MB-435 melanoma it was -16.6% (active). Moreover, the growth is 8.74% (active) with MCF7 breast; -68.5% (active) in the test on HCT-116 colon; 2.89% (active) in the test on HCC-2998 colon; 39.3% in the test on KM12 colon; -49.3% (active) with MDA-MB-468 breast.
For the molecule `O=C(c1ccc(OCCN2CCOCC2)cc1)C1[C@H](c2ccc(Cl)cc2)[C@@H](c2ccccc2)NC12C(=O)Nc1ccc(Cl)cc12` (stereo partly specified), the growth was -46.3% (active) in the test with SR leukemia; 15.5% in the test with RPMI-8226 leukemia; 39% in the test on OVCAR-8 ovarian; 50.5% in the test with OVCAR-5 ovarian; 48.3% with OVCAR-4 ovarian; 50.1% in the test on SK-OV-3 ovarian. Moreover, the growth in the test with IGROV1 ovarian was 24%; in the test with OVCAR-3 ovarian it was 40.4%; with NCI/ADR-RES ovarian, 24.5%; with T-47D breast, 34.6%; with BT-549 breast, 57.1%; in the test on MDA-MB-435 melanoma it was 42%. Further, the growth in the test with SW-620 colon is 41.5%; with MCF7 breast it was 4.28% (active); with HCT-116 colon it was 11.5%; in the test with HCC-2998 colon, -30% (active); in the test on KM12 colon, 16.4%; in the test on MDA-MB-468 breast it was -7.83% (active).
In the case of `CC1=C(C(=O)c2ccccc2)C(c2ccc(-n3cncn3)cc2)n2c(nc3ccccc32)N1` (stereo unspecified), the growth in the test on SR leukemia was 76.9%; in the test on RPMI-8226 leukemia, 63.4%; in the test on OVCAR-8 ovarian it was 91.4%; in the test with OVCAR-5 ovarian, 97.3%; with OVCAR-4 ovarian, 71.8%; in the test on SK-OV-3 ovarian it was 79.3%. For the same molecule, the growth with IGROV1 ovarian is 83.1%; in the test with OVCAR-3 ovarian it was 107%; in the test on NCI/ADR-RES ovarian, 85.6%; in the test with T-47D breast, 83.6%; in the test with BT-549 breast, 67.4%; in the test with MDA-MB-435 melanoma it was 94%. For the same molecule, the growth in the test with MCF7 breast is 66.7%; in the test with HCT-116 colon, 73%; in the test with HCC-2998 colon, 109%; in the test on KM12 colon it was 94.6%.
As to `Cc1ccc2c(N)c(C(=O)Nc3ccc(-c4ccccc4)cc3)sc2n1`, the growth with SR leukemia was 43.1%; with RPMI-8226 leukemia, 49.2%; in the test with OVCAR-8 ovarian, 73.4%; in the test on OVCAR-5 ovarian, 71%; in the test on OVCAR-4 ovarian it was 47.3%; in the test on SK-OV-3 ovarian, 60.3%. The growth with IGROV1 ovarian is 72.5%; with OVCAR-3 ovarian, 79.1%; in the test with NCI/ADR-RES ovarian, 50.5%; in the test on T-47D breast, 29.5%; in the test with BT-549 breast it was 53.2%; in the test with MDA-MB-435 melanoma, 69.1%. The growth with MCF7 breast is 43.2%; in the test on HCT-116 colon, 29.5%; in the test with HCC-2998 colon it was 101%; in the test on KM12 colon, 77.3%; in the test on MDA-MB-468 breast, 17.8%.
For the molecule `COc1ccc(C2=NN(C(C)=O)C(c3ccc(OCc4ccc(Cl)cc4)c(OC)c3)C2)cc1OC` (stereo unspecified), the growth is 52.4% in the test on SR leukemia; 37% with RPMI-8226 leukemia; 43.5% in the test with OVCAR-8 ovarian; 79.8% in the test with OVCAR-5 ovarian; 29.4% in the test on OVCAR-4 ovarian; 84.9% with SK-OV-3 ovarian. Also, the growth is 49% with IGROV1 ovarian; 41.4% with OVCAR-3 ovarian; 56.1% in the test with NCI/ADR-RES ovarian; 10.2% with T-47D breast; 33.8% in the test on BT-549 breast; 43% in the test on MDA-MB-435 melanoma. Besides, the growth was 61.2% in the test on SW-620 colon; 20.1% in the test on MCF7 breast; 35.3% in the test on HCT-116 colon; 83.4% in the test with HCC-2998 colon; 39% in the test on KM12 colon; 31.1% with MDA-MB-468 breast.
Take `COc1cc2oc(-c3cccc(NC(=O)[C@H](CC(N)=O)NC(=O)OC(C)(C)C)c3)cc(=O)c2c(OC)c1OC`: the growth is 58.4% with SR leukemia; 69.3% in the test on RPMI-8226 leukemia; 73.3% in the test on OVCAR-8 ovarian; 95.5% in the test on OVCAR-5 ovarian; 94.6% in the test with OVCAR-4 ovarian; 140% in the test on SK-OV-3 ovarian. The growth in the test with IGROV1 ovarian is 96.9%; in the test with OVCAR-3 ovarian it was 105%; with NCI/ADR-RES ovarian it was 102%; with T-47D breast, 65.7%; in the test on BT-549 breast, 82.6%; in the test on MDA-MB-435 melanoma, 97.2%. The growth is 94.5% with SW-620 colon; 71.8% in the test on MCF7 breast; 89.3% in the test with HCT-116 colon; 100% in the test on HCC-2998 colon; 87.1% in the test on KM12 colon; 82.7% in the test on MDA-MB-468 breast.

Values taken from PubChem BioAssay (NCI).
